Reference: PubChem BioAssay (NCI)
Values joined by “and” are separate entries in the source; they are usually repeats but may differ in a detail not shown here. Identical values can stand only once. The panel holds about 79,000 compounds, 15% with a hit somewhere; the sample as a whole holds those more often. Values without a mark were called inactive. Active and inactive are the calls of the source. Rule as the data show it: active = growth inhibition above about 70%; inactive = the rest.

Assay: NCI Yeast Anticancer Drug Screen. Data for the mec2-1 strain (AID 157)
Settings: S. cerevisiae mec2-1 strain, hits give high values
Protocol: Growth inhibition of yeast strains with defined genetic alterations is measured as a screen for potential anti-cancer activity. Selected strains with alterations in DNA damage repair or cell cycle control were exposed to compounds and growth inhibition was measured relative to vehicle treated controls. The strain used in this assay is mec2-1

[1] = at 5.0 µM (retest, dose inferred, filed as 0.5)
[2] = at 50.0 µM (retest, dose inferred, filed as 5.0)

| Structure (SMILES) | growth inhibition [1] | growth inhibition [2] | growth inhibition (at 50.0 µM) |
| --- | --- | --- | --- |
| Nc1ncnc2c(C3OC(CO)C(O)C3O)c[nH]c12 (configuration not stated) | 14% | 92% (active) | – |
| COc1ccc2c(c1)c(CC(=O)O)c(C)n2C(=O)c1ccc(Cl)cc1 | 1% | 57% | 48.2% |
| O=S(=O)(O)c1cnccn1 | -2% | -3% | 98.3% (active) |
| C(CCc1nn[nH]n1)CCC1CCCCC1 | 10% | 98% (active) | – |
| COC(=O)c1nc(=S)[nH]c(C(=O)OC)c1C(=O)c1ccc(Cl)c(Cl)c1 | -1% | 98% (active) | 99% (active) |
| CN(C)c1ccc(/C=C/c2cc[n+](C)c(/C=C/c3ccc(N(C)C)cc3)c2)cc1 | 100% (active) | 95% (active) | 93.3% (active) |
| Oc1ccc2ccccc2c1N=Nc1nccs1 | 51% | 92% (active) | 91.1% (active) |
| CCC(=O)c1cc([N+](=O)[O-])c(Br)s1 | 99% (active) | 100% (active) | 99.6% (active) |
| CC(C)(C)CC(C)(C)c1ccc(OCCOCCSC(=N)N)cc1 | -3% | 100% (active) | 47% |
| CCCCN(CCCC)C(=O)C(C)OC(C)=O (configuration not stated) | -4% | 0% | – |
| CC1=CC[C@@H]2[C@@H](CC[C@@]2(C)O)C(C)(C)[C@H]1CC[C@@H]1[C@@]2(C)CCC(=O)C(C)(C)O[C@@H]2CC[C@]1(C)O | 13% | 37% | 62.9% |
| N=C1C(=N)c2ccccc2-c2ccccc21 | 25% | 100% (active) | 91.2% (active) |
| COc1c(/C=C/C=O)cc2c(c1OC)OCO2 | 17% | 40% | -6.3% |
| O=C1CCOC2=C1COC2=O | – | – | -6.05% and 17.6% |
| C=CCC1=C(C)C(OC(=O)C=C(C)C)CC1=O (configuration not stated) | – | – | -4% and -13.8% |
| Cc1cc(Cc2cc(C)c(O)c(C(=O)O)c2)cc(C(=O)O)c1O | – | – | 10.1% and -0.4% |
| Nc1cc(=O)[nH][nH]1 | – | – | -9.65% and -5.8% |
| NNS(=O)(=O)c1ccc(Cl)cc1 | – | – | -19.1% and 2.45% |
| c1ccc([P+](Cc2ccccc2C[P+](c2ccccc2)(c2ccccc2)c2ccccc2)(c2ccccc2)c2ccccc2)cc1 | – | – | -20.9% and 6.8% |
